# Measurements: PubChem BioAssay (NCI)
# Compounds without any hit were thinned out: in the full panel of roughly 83,000, 20% have a hit.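 Cells were grown in 96-well plates and exposed to the test compound at a single concentration for 48 hours; results are reported as percent growth, with values below 10 considered active.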 Unmarked numbers belong to inactive results. The source made the active and inactive calls.
# Key:
# Assay in all cases: NCI-60 one-dose screen, 48 h (100 = growth as untreated, 0 = no growth, -100 = all killed)
# [1] = tested on: T-47D breast; conditions: 10 µM unless noted
# [2] = tested on: BT-549 breast; conditions: 10 µM unless noted
# [3] = tested on: MDA-MB-435 melanoma; conditions: 10 µM unless noted
# [4] = tested on: SW-620 colon; conditions: 10 µM unless noted
# [5] = tested on: MCF7 breast; conditions: 10 µM unless noted
# [6] = tested on: HCT-116 colon; conditions: 10 µM unless noted
# [7] = tested on: HCC-2998 colon; conditions: 10 µM
# [8] = tested on: KM12 colon; conditions: 10 µM unless noted
SMILES,growth [1],growth [2],growth [3],growth [4],growth [5],growth [6],growth [7],growth [8]
COC(=O)[C@]12CC[C@@H](C)[C@H](C)[C@@H]1C1=CC[C@@H]3[C@@]4(C)C[C@@H](OC(=O)/C=C/c5ccccc5)[C@H](O)[C@@](C)(CO)[C@@H]4[C@H](O)C[C@@]3(C)[C@]1(C)CC2,13.2%,34.4%,11.5%,-58.6% (active),14.3%,-56.4% (active),-41.8% (active),-2.35% (active)
C/C(=C(/c1ccc(Cl)cc1)c1ccc(OCCN2CCCCC2)cc1)c1ccccc1,46.7%,81.3%,90.9%,60.1%,43.6%,54.2%,98%,29.9%
CCn1cc(-c2ccnc3[nH]c(-c4cccc(CN(C)C)c4)cc23)c(-c2ccc(NC(=O)N(C)C)cc2)n1,58%,14.1%,51.3%,2.66% (active),16.1%,8.47% (active),60%,11.1%
Cn1cc(-c2ccc(F)c(C(F)(F)F)c2)nc1C1CCN(c2ncnc3[nH]ncc23)CC1,25.8%,43.1%,93.3%,89.2%,61.4%,68.9%,95.5%,73.5%
Cc1ccc(-c2nc3ccc(Cl)cn3c2NC2CCCCC2)o1,58.1%,105%,97.2%,82.9%,72.1%,56.1%,102%,89.2%
C[C@@H](Oc1cc(-n2cnc3ccc(CN4CCN(C)CC4)cc32)sc1C(N)=O)c1ccccc1C(F)(F)F,40.8%,24.9%,9.74% (active),13.6%,17.7%,17.6%,14.1%,10.3%
COC(=O)C1=C(C(=O)OC)C23C=C(C)C1C2=C(C)C1(CC1)[C@@](C)(O)C3=O (stereo not given in full),-3.03% (active),-35.7% (active),-18.2% (active),78.1%,11.3%,5.3% (active),-22.1% (active),29.6%
CCCCOc1nc2cc(Cl)ccc2cc1/C=C/c1cc(/C=C/c2cc3ccc(Cl)cc3nc2OCCCC)n(-c2ccccc2)n1,65.7%,89.3%,112%,105%,94.5%,85.3%,102%,94.9%
O=c1[nH]ccc2c(S(=O)(=O)N3CCCNCC3)cccc12,37.7%,61.3%,88%,91.1%,85.9%,81.5%,92.2%,93.3%
CCN1CCN(c2nc(C)cc(N(CCCNc3ccnc4cc(Cl)ccc34)Cc3ccc4c(c3)OCO4)n2)CC1,-60.9% (active),-53.1% (active),-86.8% (active),-32.3% (active),7.69% (active),-9.36% (active),-40.3% (active),23.7%
COc1ccc(C2CC(=O)c3c(O)c(OC)c(OC)c(OC)c3O2)c(O)c1 (stereo not given),57.8%,60.6%,-33.7% (active),26.2%,32.5%,10.2%,15.9%,19.9%
CO[C@H]1C[C@@H]2CC[C@@H](C)[C@@](O)(O2)C(=O)C(=O)N2CCCC[C@H]2C(=O)O[C@H]([C@H](C)C[C@@H]2CC[C@@H](OP(C)(C)=O)[C@H](OC)C2)CC(=O)[C@H](C)/C=C(\C)[C@@H](O)[C@@H](OC)C(=O)[C@H](C)C[C@H](C)\C=C/C=C/C=C/1C,11.5%,39.7%,56.7%,60.1%,30.5%,65.1%,56.4%,59.6%
O=C(Nc1cn[nH]c1-c1nc2ccc(CN3CCOCC3)cc2[nH]1)NC1CC1,36.7%,2.57% (active),35.9%,11.5%,10.4%,3.94% (active),41.8%,6.92% (active)
C#Cc1cccc(Nc2ncnc3cc4c(cc23)OCCOCCOCCO4)c1,33%,50.3%,24.6%,84.7%,56.1%,64.7%,97.9%,53%
O=C(CNc1nnc(-c2ccc(Cl)cc2)o1)Nc1ccc(-c2nc3ccccc3s2)cc1,79.9%,87%,97.1%,110%,34.5%,89.8%,93.5%,97%
Cc1cc(N2CCOCC2)nc(N(CCNc2ccnc3cc(Cl)ccc23)Cc2cccs2)n1,-29.6% (active),-16.3% (active),-1.4% (active),19.5%,18.2%,-25.1% (active),-12.7% (active),26.4%
N[C@@H]1CCCN(c2c(/C=C3\SC(=O)NC3=O)cccc2-c2ccccc2)C1,25.7%,0.186% (active),56.7%,60.3%,45.3%,50.6%,74.8%,60.3%
COc1cc(-c2nc(C(=O)Nc3ccc(C)cc3)nn2-c2ccc(F)c(F)c2)cc(OC)c1OC,77.1%,100%,93.3%,110%,95.1%,95.7%,86.6%,102%
CCN1CCN(c2cc(C)nc(N(CCCNc3ccnc4cc(Cl)ccc34)Cc3ccc4c(c3)OCO4)n2)CC1,-51.8% (active),-42.6% (active),-73.7% (active),-3.47% (active),4.2% (active),2.67% (active),-42.3% (active),29.8%
O=C1C=CC2(NN=C(c3ccccc3)N2c2ccccc2)c2cccc(O)c21 (stereo not given),78.8%,41.1%,-92.4% (active),34.9%,35.4%,18.1%,54.2%,47.3%
N#Cc1c(C(F)(F)F)cc(Nc2ccc3nc(NCCN4CCCC4)oc3c2)n2c1nc1ccccc12,66.9%,72.3%,90.8%,37.4%,38.9%,17.9%,68%,73.9%
O=C1CC(c2ccc3c(c2)OCO3)c2ncn(-c3ccc(Cl)cc3)c2N1 (stereo not given),41.3%,57.5%,-42.8% (active),24.3%,45.5%,11.4%,68.1%,32.7%
CCc1ccc(/C=C/c2ccc(O)c3ncccc23)[n+](C)c1,31.2%,65.9%,59.4%,40.7%,53.8%,18.3%,31.6%,40.2%
COc1ccc2c(CCCCC(c3ccccc3)c3ccccc3)c3[n+](cc2c1OC)CCc1cc2c(cc1-3)OCO2,-49.3% (active),-74.2% (active),-91.8% (active),-76.9% (active),-40.6% (active),-52.8% (active),-95.7% (active),-71.5% (active)
CCN(CCCOc1ccc2c(Nc3cc(CC(=O)Nc4cccc(F)c4)[nH]n3)ncnc2c1)CCOP(=O)(O)O,73.6%,75.9%,69.2%,35.8%,46.6%,47.5%,61.4%,21.4%
C=CC(=O)N1CCC[C@@H](n2nc(-c3ccc(Oc4ccccc4)cc3)c3c(N)ncnc32)C1,0.0664% (active),34.6%,59.6%,95.2%,52.6%,59.8%,103%,53.6%
CCNC(=O)C#Cc1ccc2c(C(=Nc3ccc(CN(C)C)cc3)c3ccccc3)c(O)[nH]c2c1,62.3%,52.8%,14.7%,0.412% (active),33.1%,-16.2% (active),-17.3% (active),6.13% (active)
Cc1cc(N(CCNc2ccnc3cc(Cl)ccc23)Cc2cccs2)nc(Cl)n1,-34.3% (active),-55.4% (active),-1.48% (active),2.77% (active),5.64% (active),-85% (active),-14.3% (active),34%
CN1CCN(CCOc2cc(OC3CCOCC3)c3c(Nc4c(Cl)ccc5c4OCO5)ncnc3c2)CC1,-14.3% (active),89.2%,98.3%,110%,62.8%,35.3%,90.7%,17.1%
N#Cc1cc2[nH]c3ccc(OC(F)(F)F)cc3c2oc1=O,61.2%,76.5%,12.7%,71.6%,81.4%,81.2%,83.3%,80.2%
